Screens deposited in PubChem by Johns Hopkins Ion Channel Center.
KCNQ2 pot: potentiators of rat KCNQ2 potassium channel; O88943; CHO-K1 KCNQ2, FluxOR thallium flux fluorescence; active compounds read high; B-score at 10 µM; hit rate 0.54% among 310,000;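 active means fluorescence ratio B-score at least 3 SD of library B-scores, with initial fluorescence B-score within 3 of them, cut at about 5.3 in these data; same plate scores as AID 2156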;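 further: B-score of peak minus minimum over baseline fluorescence ratio after K+ and Tl+ stimulus; positive B-score means potentiation of KCNQ2 with more thallium influx and brighter signal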
Target sequence (O88943 whole entry, looked up): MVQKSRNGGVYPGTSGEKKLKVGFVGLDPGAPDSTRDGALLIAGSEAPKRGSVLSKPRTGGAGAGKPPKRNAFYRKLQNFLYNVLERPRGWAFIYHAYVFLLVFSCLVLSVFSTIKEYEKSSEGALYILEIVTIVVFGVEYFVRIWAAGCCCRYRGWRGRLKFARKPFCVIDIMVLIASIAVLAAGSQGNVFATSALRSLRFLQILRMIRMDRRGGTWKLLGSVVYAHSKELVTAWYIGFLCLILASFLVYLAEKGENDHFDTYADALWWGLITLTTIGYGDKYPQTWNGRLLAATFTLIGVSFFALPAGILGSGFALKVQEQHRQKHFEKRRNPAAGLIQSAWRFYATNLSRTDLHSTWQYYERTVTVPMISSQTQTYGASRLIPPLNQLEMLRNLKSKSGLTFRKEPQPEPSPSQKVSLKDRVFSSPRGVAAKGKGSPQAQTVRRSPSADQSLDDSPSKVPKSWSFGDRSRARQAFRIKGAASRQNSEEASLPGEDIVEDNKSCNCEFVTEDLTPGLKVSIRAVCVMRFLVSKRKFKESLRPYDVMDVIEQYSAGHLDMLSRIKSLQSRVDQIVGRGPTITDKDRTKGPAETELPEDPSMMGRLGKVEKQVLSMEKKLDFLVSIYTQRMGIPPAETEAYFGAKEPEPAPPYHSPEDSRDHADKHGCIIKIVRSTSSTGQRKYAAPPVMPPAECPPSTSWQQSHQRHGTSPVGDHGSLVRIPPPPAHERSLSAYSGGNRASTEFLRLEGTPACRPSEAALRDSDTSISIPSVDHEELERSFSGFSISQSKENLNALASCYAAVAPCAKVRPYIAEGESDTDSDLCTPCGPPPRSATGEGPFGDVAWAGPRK
KCNQ2 block: inhibitors of rat KCNQ2 potassium channel. O88943. hit rate 1.1% among 310,000. B-score at 10 µM. CHO-K1 KCNQ2, FluxOR thallium flux, 20 min; active compounds read low;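 active means fluorescence ratio B-score at most minus 3 library SDs, with starting brightness B-score within 2 library SDs, cut at about -5.5 in these data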
Hits are given with their value; – = inactive; · = not tested or not shown. This is a sample that favours compounds with a hit; in the whole collection about 1.6% have one here.

SMILES	KCNQ2 pot	KCNQ2 block
O=C(COC(=O)c1ccccc1NCCO)NCCc1ccccc1	–	–
COc1ccc(CNC(=O)CN=C2NC(=O)C(c3ccccc3)(c3ccccc3)N2)cc1	–	-6.09
N=C1SCC(=O)N1c1ncc(Cc2ccc(F)cc2)s1	6.87	–
COc1ccccc1NC(=O)CN(Cc1ccco1)C(=O)c1cc2ccccc2o1	–	-7.6
Cc1ccc(C(=O)c2ccc([N+](=O)[O-])cc2)cc1C	5.6	–
O=C(c1ccc(OC2CCN(CCc3ccccc3)CC2)cc1)N1CCC(CO)CC1	·	–
COc1ccc(/C(N)=N/OC(=O)Cc2cccs2)cc1OC	–	–
O=C(COC(=O)c1ccc2c(=O)n3c(nc2c1)CCC3)Nc1ccc(OC(F)F)cc1	·	–
O=C(COC(=O)Cc1ccccc1F)Nc1cccc(S(=O)(=O)NC2=NCCCCC2)c1	–	–
Cc1cc(C)cc(N(CC(=O)NC2CCCC2)C(=O)CNC(=O)c2cccs2)c1	–	–
O=C(Nc1ccc2c(c1)OCCO2)c1cc2sccc2n1Cc1ccccc1	·	–
c1ccc(-c2nc3c4ccccc4ccn3c2CN2CCCCC2)cc1	–	-5.6
Cc1ccc(N(C(=O)Cc2cccs2)C(C(=O)NC2CCCCC2)c2ccccn2)cc1C (configuration not stated)	–	-6.2
CC1(C)C(C=C(Cl)Cl)C1C(=O)N1CCN(c2ccccc2)CC1 (configuration not stated)	–	-5.7
Cc1[nH]c2ccccc2c1C(=O)C(C)OC(=O)c1ccccc1NCCO (configuration not stated)	·	–
O=C(Nc1ccccc1N1CCCC1)c1ccccc1Cl	–	-6.1
Cc1cc(C)c(C)c(S(=O)(=O)NCC(=O)O)c1C	–	–
O=C(COc1c(F)c(F)c(C(F)(F)F)c(F)c1F)Nc1ccc(N2CCOCC2)c(Cl)c1	–	–
Cc1ccc(-n2ncc3c(NNC(=O)c4cccs4)ncnc32)cc1	·	–
CC(C)c1nc(N2CCN(C(=O)c3ccccc3)CC2)c(C#N)c2c1COC(C)(C)C2	·	–
COc1ccc(C(=O)N2CCOC2CNC(=O)C(=O)NCCc2ccc(OC)c(OC)c2)cc1 (configuration not stated)	–	–
COC(=O)[C@]1(Cc2ccccc2)N[C@H](c2ccc(-c3cc(C(C)=O)cs3)cc2)[C@@H]2C(=O)N(C)C(=O)[C@@H]21	–	–
C=C(C)c1cccc(C(C)(C)NC(=O)Nc2ccccc2OCC)c1	8.7	–
Cc1ccc(-c2cc(C(=O)N3CCCC3)c3ccccc3n2)s1	–	-5.9
CC(C)NC(=S)NC(c1ccccc1)(c1ccccc1)c1ccccc1	·	–
SMILES	KCNQ2 pot	KCNQ2 block
O=C(CSc1ccccc1C(=O)O)NCC1CCCCC1	·	–
CCOC(=O)c1c(NC(=O)CSc2nc3ccc(OC)cc3[nH]2)sc2c1CC(C)(C)NC2(C)C	–	–
O=C(NCCc1nccs1)C1CCC(=O)N(Cc2cccc(C(F)(F)F)c2)C1 (configuration not stated)	·	–
COc1ccc(Cl)cc1Nc1ncnc2sc(C)c(S(=O)(=O)N3CCC(C)CC3)c12	–	-6.69
Cc1cc(=O)[nH]c(-n2ncc(C#N)c2N)n1	–	–
Cc1nc(N2CCN(Cc3ccc4c(c3)OCO4)CC2)c2cc(-c3ccccc3)sc2n1	–	-6.4
CCN(CC)CCNC(=O)CCc1nnc2ccc(N3CCC(C)CC3)nn12	–	–
COc1ccc(NC2=Nc3cccc4cccc2c34)cc1OC	·	–
COc1ccc(-n2c(COc3ccc4ccccc4c3)nnc2SCC(=O)NCc2ccco2)cc1	–	–
COc1ccccc1-c1nc(C(=O)NCC2CCCO2)cc2c1[nH]c1ccccc12 (configuration not stated)	·	–
Cc1cccc(NCc2nc3ccccc3n2C)c1	–	–
Cn1c(SCC(=O)N2c3ccccc3CCc3ccccc32)nnc1-c1ccc(O)cc1	–	-5.8
Cc1ccc(-c2cc(C(=O)N/N=C/c3c(C)nn(C)c3C)c3ccccc3n2)c(C)c1	·	–
CC(OC(=O)c1nn(C)c(=O)c2ccccc12)C(=O)Nc1ccc(S(N)(=O)=O)cc1 (configuration not stated)	–	–
O=C1c2ccsc2SCCN1Cc1c(F)cccc1Cl	·	–
COc1ccccc1CCn1cnc2c3cc(C)ccc3n(C)c2c1=O	–	-7.4
COc1cc(C(=O)Nc2nc(-c3cccs3)cs2)cc(OC)c1OC	–	-7.13
C=C(C)C1CC=C(C)/C(=N/NC(=O)CCC(=O)Nc2ccccc2Cl)C1 (configuration not stated)	·	–
COc1ccc(S(=O)(=O)Nc2cc3c4c(oc3c3ccccc23)CC(C)(C)CC4=O)cc1	–	-6.5
Cc1cc2c(NCc3ccccc3)ncnc2s1	–	–
CCN(CC)CCn1c2c(c(SCC(=O)Nc3ccc(F)c(F)c3)nc1=O)CCC2	–	–
O=C(Cc1csc(NC(=O)c2ccc(F)cc2)n1)NO	–	-5.66
CC(C)(C)c1ccc(/C=C/C(=O)Nc2nncs2)cc1	·	–
COc1ccc(C(=O)CCS(=O)(=O)c2ccc(C)cc2)cc1	–	-6.4
Cc1ccc(O)c(Nc2c3ccccc3nc3ccccc23)c1	–	-5.6
SMILES	KCNQ2 pot	KCNQ2 block
CCN(CC)CCNc1nc(C(F)(F)F)nc2c1nnn2Cc1ccccc1	–	–
COCC(=O)NC1CCCCCC1	·	–
C=CCn1c(SCC(=O)NCC)nc2sc3c(c2c1=O)CCC3	–	–
CNS(=O)(=O)c1cc(C(=O)OCC(=O)NC2CCCc3ccccc32)ccc1Cl (configuration not stated)	·	–
CCCCn1c(SCc2nc3ccccc3s2)nc2ccccc2c1=O	–	-7.85
Cc1ccccc1-c1nc2ccc(Cl)cc2c(=O)n1O	·	–
O=c1c(Cc2c(F)cccc2Cl)c(O)ccn1C1CCCCCC1	–	-7.85
O=c1[nH]c2ccc(S(=O)(=O)N3CCCCC3)cc2[nH]c1=O	–	–
CCN(CC)c1ccc(NC(=O)C2CCCC2)cc1	–	–
O=C(Nc1nnc(-c2ccc(F)cc2)o1)c1cc(Cl)sc1Cl	16	–
COc1ccc(C(=O)Nn2c(C)nc3ccccc3c2=O)cc1OC	·	–
Cc1c(CCOC(=O)c2cc([N+](=O)[O-])cc([N+](=O)[O-])c2)sc[n+]1CC(=O)c1ccccc1	–	–
N#CC(c1ccccc1)(c1ncc(C(F)(F)F)cc1Cl)N1CCOCC1 (configuration not stated)	–	-7
O=C(Nc1ccc2ccccc2c1)c1ccc(Cl)cc1Cl	–	–
COc1cccc(/C=N\NC(C)=O)c1OC/C=C/c1ccccc1	·	–
COc1ccc(-c2cc(C(=O)Nc3cccc(Cl)c3)no2)cc1	·	–
O=C1c2ccsc2SCCN1Cc1c(Cl)cccc1Cl	–	-6.65
COc1ccc(C(=O)NCc2nnc(SCC(=O)NCc3ccco3)o2)cc1	·	–
CCCn1c(=N)n(CC(O)COc2ccc(C)cc2)c2ccccc21 (configuration not stated)	–	–
CC(OC(=O)c1ccc2c(c1)OCCO2)C(=O)c1ccccc1 (configuration not stated)	·	–
O=C(C1CCCO1)N1CCN(S(=O)(=O)c2ccc(Cl)cc2)CC1 (configuration not stated)	–	–
